aSyn UTR act = Activators via SNCA 5'UTR binding, MLPCN | alpha-synuclein 5'UTR reporter, activators screen | activity score, % (tested at 7.5 µM), hits read low | hit rate 7.1% among 300,000 | AID 1814; in the data active means activity score below about -60%
Active calls of the source: *. Not all results are given here.

SMILES	aSyn UTR act
O=c1[nH]c(CN2CCN(C/C=C/c3ccccc3)CC2)nc2ccccc12	-72*
N#C/C(C(=O)N1CCCCC1)=C1\Nc2ccccc2S1	-104*
CCN1CCN(Cc2ccc(NC(=O)c3cc(NC(=O)C(=O)c4c[nH]c5ccccc45)cc(OC)c3)cc2C(F)(F)F)CC1	117
Cc1nc2cc(NC(=O)N3CCCCC3)ccc2n1C	-71*
CCOc1ccc2nc(N=NC3=C(O)CC(C)(C)CC3=O)sc2c1	-98*
O=C(CSCc1cccc(F)c1)N1CCN(c2ccccc2)CC1	-199*
CS(=O)(=O)N1CCN(c2nc3ccccc3s2)CC1	-80*
NC(=O)C1(N2CCCCC2)CCN(C2CC(=O)NC2=O)CC1 (stereo not drawn)	-86*
COCCNC(=S)Nc1ccc(N2CCCCC2)cc1	-173*
CC(=O)c1ccc(NC(=O)c2sc3nc(C)c(C)c(C)c3c2N)cc1	-233*
O=S(=O)(c1ccc(Nc2ccc(-c3ccc4c(c3)OCCO4)nn2)cc1)N1CCCC1	-121*
Brc1cc(Br)c2nc(-c3cccs3)ccc2c1	-157*
COc1ccccc1C(=O)Nc1nnc(SCC(=O)NCC2CCCO2)s1 (stereo not drawn)	-102*
CN(/N=C/c1ccc2c(c1)OCO2)c1ccccc1	-169*
Nc1nnn(CC(=O)N/N=C/C=C/c2ccccc2)n1	-87*
COc1ccc2c(c1)[nH]c1c(=O)n(CCC3=CCCCC3)cnc12	-99*
COCC(C)n1c(C)cc(C(=O)CSc2ncccn2)c1C (stereo not drawn)	-76*
COc1cc(/C=N/NC(=O)Nc2cccc3nsnc23)cc(OC)c1OC	-89*
Cc1ccnc(SCc2nc3ccccc3s2)n1	-181*
COc1cccc(N2CCN(C(=O)c3ccc(CS(=O)c4ccccc4C)o3)CC2)c1 (stereo not drawn)	108
Cc1nc(-c2ccccc2)nn1-c1ccc([N+](=O)[O-])cc1	-87*
Cc1cccnc1NC(=O)NC(=O)c1ccc(C(C)(C)C)s1	-169*
O=C(CSc1ncnc2ccccc12)c1ccc2c(c1)OCCO2	-346*
COC(=O)CCS(=O)(=O)c1nc(-c2ccccc2)cc(C(F)(F)F)n1	-73*
O=C(/C=C/c1c(F)cccc1Cl)Nc1nc2ccccc2[nH]1	-314*
SMILES	aSyn UTR act
c1csc(-c2nc(N3CCCCC3)no2)c1	-137*
Clc1cccc(-c2cc3nc4c(c(NCc5ccco5)n3n2)CCCC4)c1	-115*
CCS(=O)(=O)c1ncc(Cl)c(C(=O)Nc2ccc(S(=O)(=O)N3CCCC(C)C3)cc2)n1 (stereo not drawn)	72
Cc1ccc(C(=O)Nc2ccc(N3CCN(C)CC3)cc2)c(Cl)c1	-162*
Cc1cccn2c(=O)c3cc(C(=O)N4COCC4(C)C)sc3nc12	-97*
CCc1ccc(C(=O)Cn2ncc(Cl)c(Cl)c2=O)cc1	-64*
Cn1c(-c2nnn(-c3ccc(F)cc3)n2)cc2ccccc21	-156*
Cc1c(C(=O)NCCc2ccccc2)oc2ccccc12	-69*
N/C(=N\c1nc2ccccc2o1)NC(=O)c1ccc(F)cc1	-132*
COC(=O)N/N=C/c1ccc(-c2cc(Cl)cc(Cl)c2)o1	52
CC(=O)Oc1ccc(Cl)cc1/C=C/c1cc(OC(C)=O)c2ccccc2n1	-138*
CC(=C/c1ccccc1)/C=C1/SC(N2CCOCC2)=NC1=O	-102*
Cc1ccc2c(c1)COc1c3ccc(C(=O)NC(C)C)cc3nn1-2	-204*
CCN=C1NN=C(c2ccc(C)cc2)CS1	-128*
CCOc1ccc(-n2nc3ccc(NC(=O)CC)cc3n2)cc1	-120*
CCCC(=NCCc1c(C)[nH]c2ccccc12)C1=C(O)CC(c2ccccc2)CC1=O (stereo not drawn)	86
CCN1/C(=C/C=C/C=C/c2sc3ccccc3[n+]2CC)Sc2ccccc21	126
CCC(=O)Nc1cccc(-c2cnc3ccccc3n2)c1	-122*
Cc1nn(-c2ccccn2)c2c1-c1nc(N)ncc1CC2	-101*
CCN(CC)S(=O)(=O)c1ccc(N2CCc3ccccc3C2)nc1	-78*
COC(=O)c1ccc(/C=C/c2nc3ccccc3c(=O)[nH]2)cc1	-136*
O=[N+]([O-])c1ccc(/C=C/c2nc3ccc([N+](=O)[O-])cc3[nH]2)cc1	-165*
Oc1ccc(/C=N/Nc2ccc(Cl)nn2)cc1O	-134*
O=C(NCCc1ccccn1)c1ccc2nc(Cc3ccccc3F)oc2c1	-111*
CC1CCN(c2ccc(C(=O)NCCc3ccccc3)cn2)CC1	-105*
SMILES	aSyn UTR act
COc1ccc(Nc2ccnc(Nc3ccc(OC)cc3)n2)cc1	-120*
COc1ccc(-c2cc3ccccc3oc2=O)cc1NC(=O)c1ccc([N+](=O)[O-])o1	-240*
COc1ccc(OC)c(/C=C2\SC(=S)N(Cc3cccnc3)C2=O)c1	-62*
COc1cc(C(C)=O)ccc1OCc1cc(C(=O)N(C)CCC2CCCCO2)no1 (stereo not drawn)	-188*
O=C(OCc1cccc(F)c1)c1ccc2c(c1)-c1ccccc1C2=O	-68*
CN(C)CC/C=C1\c2ccc(F)cc2Sc2cc(F)c(Cl)cc21	103
Cn1ccs/c1=N\C(=O)Nc1cccc(Cl)c1	-154*
Cc1ccc(-c2nc3ccccc3[nH]2)cn1	-99*
CSc1ccc(C2Nc3ccccc3-c3cc(C)nn32)cc1 (stereo not drawn)	-101*
O=c1c(Cl)c(N/N=C/c2ccc(Cl)cc2)cnn1-c1ccccc1	-85*
CCC(=O)Nc1nnc(/C=C/c2ccc(OC)cc2)s1	-141*
O=C(c1ccc(COc2ccccc2[N+](=O)[O-])o1)N1CCCCCC1	-80*
O=C(Nc1cccc(F)c1)Nc1ccc2c(c1)OCO2	-99*
O=C(Nc1ccc(N2CCCC2)cc1)c1cc2ccccc2o1	-131*
COc1ccc2nc(NC(=S)NC(=O)c3ccco3)sc2c1	-133*
O=C(Nc1ccc2c(c1)OCO2)c1cccc(Cl)c1	-148*
COc1ccc(CCNc2ncccc2C#N)cc1OC	-114*
c1cncc(Nc2nc(-c3cccs3)cs2)c1	-218*
CCOc1ccc(N2Cc3ncccc3C2=O)cc1	-103*
COc1ccc(CCCC(=O)N/N=C/c2cccc(OC)c2O)cc1C	74
CC1(C)CC(=O)C=C(NNC(=O)c2ccccc2O)C1	-93*
COc1ccc(NC(=O)c2cccs2)cc1	-149*
CCOC(=O)c1sc(NC(=O)c2cc3c(s2)CCC(C)C3)nc1C (stereo not drawn)	-101*
CCOc1ccc(NC(=S)NC(=O)c2ccco2)cc1	-250*
N/C(=N\N=C\c1ccc(O)c(O)c1)c1nonc1N	-130*
SMILES	aSyn UTR act
CCN(CC)c1ccc(/C=N/NC(=S)NCc2ccc(OC)cc2)cc1	-76*
CCC(=O)Nc1ccc(C(=O)N/N=C/c2ccccc2[N+](=O)[O-])cc1	-81*
O=C(CSc1ccc2ccccc2n1)c1ccccc1	-125*
Clc1ccc(-c2cn3c(n2)-c2ccccc2C3)cc1Cl	-67*
Cc1ccc2nc(SCC(=O)c3ccc(Cl)s3)[nH]c2c1	-66*
C/C(=N\NC(=O)c1ccco1)c1cc2ccccc2o1	-94*
COc1cc(C(=O)N=c2sc3c(C)ccc(OC)c3n2C)cc(OC)c1OC	-222*
O=C(NCCCN1CCCCC1)c1ccc2c(=O)n(CCc3ccccc3)c(=O)[nH]c2c1	-82*
Cn1nccc1C(=O)N/N=C/c1ccccc1[N+](=O)[O-]	-89*
COc1ccc(/C=C/C2=NC(=C\N(C)C)/C(=O)O2)cc1	-151*

Bioassay records from PubChem.
